Reference: PubChem BioAssay AID651650 (Sanford-Burnham Center for Chemical Genomics, 2012)

Target: Neuropilin-1 (Homo sapiens) (UniProt O14786)
Assay: blockers of CendR peptide binding to NRP-1 – biochemical, FP and AlphaScreen panel, dose response (AID 651650)
Details: NRP-1 b1b2 / RPARPAR peptide binding, FP or AlphaScreen; run 1, at 100 µM (top of the series)

Chain of Neuropilin-1 (Homo sapiens) (O14786 whole entry, looked up): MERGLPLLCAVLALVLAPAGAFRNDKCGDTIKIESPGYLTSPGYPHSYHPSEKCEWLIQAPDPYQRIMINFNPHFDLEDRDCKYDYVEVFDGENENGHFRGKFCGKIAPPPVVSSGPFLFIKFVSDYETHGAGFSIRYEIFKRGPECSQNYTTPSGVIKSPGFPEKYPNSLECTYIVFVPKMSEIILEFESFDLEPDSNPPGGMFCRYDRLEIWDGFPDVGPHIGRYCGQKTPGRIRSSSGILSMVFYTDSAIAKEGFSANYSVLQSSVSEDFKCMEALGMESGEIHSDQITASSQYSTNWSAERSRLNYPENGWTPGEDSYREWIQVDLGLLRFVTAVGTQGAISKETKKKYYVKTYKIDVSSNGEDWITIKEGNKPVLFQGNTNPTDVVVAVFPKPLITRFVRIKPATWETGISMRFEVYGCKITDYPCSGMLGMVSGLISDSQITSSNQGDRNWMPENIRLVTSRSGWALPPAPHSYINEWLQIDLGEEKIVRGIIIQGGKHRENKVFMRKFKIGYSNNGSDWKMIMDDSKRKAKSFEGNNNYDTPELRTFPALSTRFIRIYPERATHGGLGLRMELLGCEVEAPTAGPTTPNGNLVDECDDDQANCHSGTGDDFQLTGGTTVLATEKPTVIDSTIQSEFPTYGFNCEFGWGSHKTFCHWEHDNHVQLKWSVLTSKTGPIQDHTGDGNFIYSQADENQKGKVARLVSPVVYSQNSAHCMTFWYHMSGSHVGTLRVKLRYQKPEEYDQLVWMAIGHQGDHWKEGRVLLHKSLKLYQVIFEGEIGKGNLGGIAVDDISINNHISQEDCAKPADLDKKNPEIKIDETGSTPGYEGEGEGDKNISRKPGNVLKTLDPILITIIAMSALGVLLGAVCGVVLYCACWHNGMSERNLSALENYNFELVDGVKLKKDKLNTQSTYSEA

Row | Compound | inhibition [%]
1 | CN(C)CCOC(c1ccc(Cl)cc1)c1ccccn1 (centres undefined) | 32
2 | Clc1nc(-c2ccccn2)nc2scc(-c3ccccc3)c12 | 7.99
3 | COc1ccc(Cn2c3ccc(OC)cc3c3nc4ccccc4nc32)cc1 | 78.8
4 | CCCn1c(C)cc(C(=O)CSc2nc3nc(C)cc(C)n3n2)c1C | 5.46
5 | C=C1C[C@@]23CCC4[C@@](C)(CCC[C@@]4(C)C(=O)O)C2CC[C@]1(O)C3 (some centres undefined) | 63.6
6 | O=C1CCC[C@@H]2Cc3nc4cc5c(cc4cc3[C@@H]3CCN1[C@H]23)OCO5 | 30.9
7 | C=CCOc1ccc(C2/C(=C(\O)c3c(C)[nH]c(C(=O)OC)c3C)C(=O)C(=O)N2CCN(C)C)cc1 (centres undefined) | 3.64
8 | O=C(NNc1ncnc2c1cnn2-c1ccc(F)cc1)c1ccco1 | 25.9
9 | CCOC(=O)N1CCN(C(=O)Nc2ccc3nc(C)c(C)nc3c2)CC1 | -6.06
10 | Fc1cc(Cl)ccc1Nc1nc(NCc2ccccc2)nc2ccsc12 | 23
11 | CC(C)Oc1ccc(F)cc1-c1cc(C(=O)NCc2ccc(F)cc2)[nH]n1 | 16
12 | O=C(NCc1ccccc1)c1cccc(S(=O)(=O)N2CCCCC2)c1 | 61.2
13 | O=C(CSc1nc(O)c(Cc2ccccc2)c(=O)n1-c1ccccc1)N1CCOCC1 | -18.5
14 | O=C1CCN(Cc2ccccc2)S(=O)(=O)c2ccccc21 | 54
15 | CCc1cc(C(=O)OC)c(NC(=O)c2ccoc2C)s1 | 41.2
16 | O=C(O)c1ccccc1CSc1ccccn1 | 101
17 | COc1ccc(CCN=C2SCC(=O)N2Cc2ccccc2)cc1OC | 28.8
18 | COc1ccc(OCC(=O)O/N=C(\N)Cc2ccc(Cl)cc2Cl)cc1 | 61.1
19 | O=C(O)c1cccc(N2C(=O)c3cc([N+](=O)[O-])cc4cc([N+](=O)[O-])cc(c34)C2=O)c1 | 32.7
20 | CCC1=C(OC(=O)N(CC)CC)N2C(=O)OC(=NCC3CC3)[C@]2(Cc2ccccc2)[C@H]2C1=CC[C@H]1C(=O)N(C)C(=O)[C@H]12 | -6.33

Row | Compound | inhibition [%]
21 | COC(=O)N[C@@H]1C[C@H]2[C@@H]3CC[C@H]4C[C@@H](OC)CC[C@]4(C)[C@H]3CC[C@]12C | 57.8
22 | CNC(=O)NC(=O)C(C)OC(=O)c1c(C)noc1C (centres undefined) | 49.1
23 | COC(=O)c1c(NC(=O)CN(c2ccccc2)S(C)(=O)=O)sc2c1CCCC2 | 84
24 | COc1ccc(-c2csc(NCCc3nc4cc(C(=O)NCCCO)ccc4n3Cc3ccc(C)cc3)n2)cc1 | 90.9
25 | O=c1[nH]c(Nc2ccccn2)cc2ccccc12 | 81.1
26 | COc1ccccc1N1CCN(C2CCCN(C(=O)Cn3cccn3)C2)CC1 (centres undefined) | 38.2
27 | COC/C=C/C1=CC2=CC(=O)C(C)(OC(=O)c3cnc4ccccc4n3)C(=O)C2=CN1Cc1ccc(OC)cc1 (centres undefined) | 66.7
28 | COc1cccc(N2[C@@H](CC(C)=O)c3ccc(/C=C/C(C)=O)cc3S2(=O)=O)c1 | 10.9
29 | CCOC(=O)C1(O)CC(C)=NN1C(=O)c1cccc(Br)c1 (centres undefined) | 35.1
30 | NC(=O)C1CCCN(C(=O)c2ccc3nc(Cc4cccc(Cl)c4)oc3c2)C1 (centres undefined) | 101
31 | CCOC(=O)c1ccc(NC(=O)CN2CCc3ccccc3C2)cc1 | 1.94
32 | CCOC(=O)C1CCN(Cc2ccc3ccccc3c2)CC1 | 52.3
33 | CCOC(=O)[C@@H]1[C@H]2COc3ccccc3[C@@H]2N2C(=O)N(c3ccc(Cl)cc3)C(=O)[C@]12C | 48.8
34 | CCC1=C(OC(=O)N(CC)CC)N2C(=O)OC(=NCC(=O)OC)[C@]2(C)[C@H]2C1=CC[C@H]1C(=O)N(CC)C(=O)[C@H]12 | 11.6
35 | CC1CCN(C(=O)c2[nH]cnc2C(=O)NCc2ccc(CNC(=O)OC(C)(C)C)cc2)CC1 | 55.2
36 | COC(=O)c1ccc(Cn2nnc3c(=O)[nH]c(C4CCCN(S(=O)(=O)c5cccc(Cl)c5)C4)nc32)cc1 (centres undefined) | 35.3
37 | CCN(CCCNC(=O)CNC(=O)c1nn(-c2ccc(OC)cc2OC)c(=O)c2ccccc12)c1cccc(C)c1 | 24.3
38 | O=C1CCCN1CCCNC(=S)Nc1ccc(Cl)cc1Cl | 19.7
39 | CC(=O)NC(c1cccc(F)c1)c1nc(-c2cccc(C(F)(F)F)c2)cs1 (centres undefined) | 9.72
